# Measured values published in article PMC6212790, “How bacterial xenogeneic silencer rok distinguishes foreign from self DNA in its resident genome”.
# Over roughly 33,000 sequences, “e-score” has its median near -0.037; the highest 2% begin near 0.34. The entries come from a sample that favours the highest values as a whole.
# Molecular target: T1, GST-Rok (full length) (Bacillus subtilis subsp. subtilis str. …, UniProt O34857 1-191)
# T1 sequence: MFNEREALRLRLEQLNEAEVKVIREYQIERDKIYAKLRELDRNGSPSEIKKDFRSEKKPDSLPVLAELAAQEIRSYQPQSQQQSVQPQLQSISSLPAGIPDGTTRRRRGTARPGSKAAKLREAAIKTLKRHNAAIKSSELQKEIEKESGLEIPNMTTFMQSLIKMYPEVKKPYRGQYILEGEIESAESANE
# Test: protein binding microarray; Rok is a gene silencer of Bacillus subtilis; high values mean tight binding
# Details: protein: recombinant; tags: GST (pTH5325, pDEST15-Magic modified); dsDNA, one strand shown
# How it was run: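 Each has a 25-mer constant primer and a 35-mer variable part from a de Bruijn sequence of order 10, covering every non-palindromic 8-mer at least 32 times (palindromic 16). Preference for each 8-mer is given as a rank-based, unitless enrichment score (E-score). Its range runs from 0.5 (most favored) to −0.5 (most disfavored).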
row,Sequence,binding signal [E-score]
1,ACCGAGCA,-0.0882
2,ATAAATTA,0.347
3,TACAAACA,0.369
4,AGTATAGA,0.159
5,GATCAGAA,0.11
6,CATTATAC,0.265
7,AGTAATAA,0.197
8,CTCTTCGC,0.197
9,ACGAACCA,0.000876
10,AAGGAATC,-0.0168
11,GGCATCTA,-0.0204
12,ACAAAATC,-0.0365
13,AAGTGGAG,-0.191
14,CGCTGTGA,-0.0511
15,ATAACATG,0.152
16,ATCGTCCA,-0.0609
17,AAAATAAA,0.199
18,ATATCTAC,0.393
19,GTTTGTAA,0.172
20,ATATATAA,0.435
21,GTATATAA,0.278
22,AATGTATA,0.388
23,CTAATTAA,0.233
24,ATATAAAT,0.422
25,ATGCATGG,0.0449

row,Sequence,binding signal [E-score]
1,AACATCAA,0.0614
2,AATAGATT,0.388
3,AGTTCGTC,0.0184
4,GTCCTGTA,-0.0798
5,AGAAGCTA,0.0762
6,AAATATTA,0.305
7,CGCGTCCA,-0.16
8,AGTATCTC,0.238
9,ACTGCCGC,-0.152
10,ATTCTATA,0.247
11,CATATAAG,0.119
12,ATCAGAGC,-0.105
13,ATCTCTAA,0.0544
14,CATATAGA,0.133
15,TAACTAAA,0.151
16,ATATAATC,0.152
17,ATTTACAC,0.23
18,CTGTACCA,-0.0416
19,ATTCTACA,0.42
20,GTAGCTAC,0.436
21,TAGTAGGA,0.209
22,CCAGCATA,-0.0442
23,AAAATATT,0.358
24,CGCTTTTC,0.046
25,AATAACCT,0.0317

row,Sequence,binding signal [E-score]
1,ATATTGTA,0.375
2,ACTACTAT,0.465
3,TCAACCAA,-0.0239
4,CGTACTGC,0.0418
5,AGACTGAA,0.0238
6,TACAAATA,0.375
7,CATGATCC,0.0194
8,AGATATTA,0.404
9,ATAAAGAA,-0.0956
10,AACCTCGC,-0.106
11,GATTTTAC,0.18
12,AAATCTAT,0.315
13,ATTACTAG,0.398
14,TACTACGA,0.275
15,CTACTTTA,0.31
16,AATGAATT,0.29
17,CTAGAAAC,0.3
18,AAAATACG,0.303
19,AGTTTGAC,-0.0534
20,CATTAATC,0.219
21,AACTTAAG,0.0622
22,ATCTACAA,0.276
23,CCCAGCGC,-0.157
24,ATGTAGAG,0.199
25,ACGTCATA,0.128

row,Sequence,binding signal [E-score]
1,GTTAGAAC,0.0808
2,AGTGGTCC,-0.177
3,AGAGCACA,-0.114
4,CTAACTAA,0.29
5,GTATTTAA,0.285
6,CTATCCTA,0.0781
7,GCAAACTA,0.386
8,AGATTAAC,0.181
9,GACGTATA,0.212
10,GAATTCTC,-0.0203
11,AACCATCC,-0.0159
12,ATTTTGCC,0.0261
13,CAGGCATG,-0.176
14,GGAGCAGA,-0.132
15,CAATACGA,0.00373
16,CTAAACGA,-0.072
17,TCACTACA,0.0227
18,GGGCAGCA,-0.184
19,CATCAGGC,-0.154
20,AGACGCTG,-0.151
21,CACCTATA,0.214
22,AAGTAGAC,0.00429
23,AGATATCC,-0.0591
24,CATCATTA,0.0295
25,TCTAGAAA,0.222

row,Sequence,binding signal [E-score]
1,AGGGTGAA,-0.17
2,TCACAGAA,0.0426
3,GAGCTAAC,0.0297
4,AATGGTAG,0.398
5,ATACACAT,0.303
6,AATAGTTG,0.313
7,GAAAACTC,-0.114
8,AAGTGGTC,-0.0764
9,TAAAAATA,0.369
10,GCACTTAC,-0.0436
11,GAACTCGC,-0.0505
12,AATAGGAG,0.0707
13,ATGCTTCG,-0.00471
14,AATCTACT,0.432
15,AGTTGCGA,0.0582
16,CCGACCAA,-0.12
17,AGGAAGAA,-0.0233
18,ATCTAATC,0.351
19,GACACGAC,-0.0441
20,ATACTACA,0.408
21,AACCGTAG,0.0498
22,ACGAGTCC,-0.192
23,ATAACTTA,0.265
24,ATACTGTA,0.34
25,CACTACAG,-0.0355

row,Sequence,binding signal [E-score]
1,AATTTATG,0.283
2,ATTATATC,0.377
3,CTTATTGA,-0.157
4,ATACAAAA,0.278
5,GCACTACC,-0.000872
6,ACTAAATC,0.343
7,GCCGATGA,-0.108
8,AATCTTCG,0.0665
9,AGCACATG,-0.117
10,AGAATCTA,0.337
11,GAACTAGC,0.176
12,ACTATTGA,0.288
13,CAACTATC,0.192
14,CTATCTAC,0.433
15,GTAATCCA,0.00713
16,AATAACTA,0.341
17,CAGCTGGA,-0.0564
18,TACTAGTA,0.45
19,ACAGATAT,0.153
20,AACTTCTT,-0.00379
21,TACATCTA,0.382
22,ACGGTAGC,0.139
23,AACTATTC,0.315
24,CGATTATA,0.215
25,ACTATCTC,0.128

row,Sequence,binding signal [E-score]
1,ATTATGTA,0.358
2,CAGATATA,0.165
3,CATAATTA,0.362
4,CTACCATA,0.328
5,CTAATCTC,0.0718
6,TTACTAAA,0.32
7,ATATACAC,0.339
8,ACGGTTAG,-0.0112
9,ACTTGCCG,-0.0504
10,ACTAGAAG,0.215
11,AACATAAG,0.23
12,CCACTGTC,-0.188
13,GATATTAC,0.364
14,TCAACGAA,0.0593
15,ATATCTAA,0.371
16,AGTGAATG,0.0707
17,GGCTAAGA,0.000408
18,CAGTTATA,0.288
19,ATGATATG,0.172
20,CAAGTACA,0.165
21,AGGCACTG,-0.0252
22,AGTATATA,0.451
